Among all 1,800 compounds or so, about 710 (39%) were called active. Inconclusive results (about 28%) are left out.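 How the source made its calls: active means luciferase signal rise whose fitted curve crosses a set activity limit at or below the top valid tested dose; inconclusive means flat fit with 30 to 70% rise, or poor fit; inactive means signal falling, flat within 30%, or crossing above top dose.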 Not all results are given here. Results with a measured potency or affinity are listed apart.
Test: reporter signal increase, D54 LucT cells – cell-based, luminescence, cherry pick, counter-screen for N-linked glycosylation inhibitor project, dose response (AID 624404)
Settings: D54 LucT luciferase reporter counterscreen, 24 h; series mostly up to 19.5 µM
In the case of `O=C(NCCN1C(=O)S/C(=C\c2cccc(Cl)c2Cl)C1=O)C1=COCCO1`, the outcome was “inactive”.
With `Cc1noc2ncnc(Sc3ccc(Cl)cc3)c12` the outcome was “inactive”.
With `COC(=O)c1cc(=O)n(Cc2ccco2)c(=Nc2ccc(F)cc2)s1` the outcome was “inactive”.
For `CCn1c(=O)cc(C(=O)OC)sc1=Nc1ccc(F)c(F)c1`, the outcome was “inactive”.
In the case of `CCN(CC(=O)Nc1ccccc1OC)CC(=O)Nc1ccccc1-c1ccccc1`, the outcome was “inactive”.
For `CCCc1cc(C(=O)N/N=C/c2ccc(C)o2)c2ccccc2n1`, the outcome was “inactive”.
In the case of `COc1ccc(C(=O)NCCN(C)C)c2nc3ccccc3cc12`, the outcome was “inactive”.
With `O=C(/C=C/c1ccc(-c2ccccc2[N+](=O)[O-])o1)c1ccc(Br)cc1` the outcome was “inactive”.
For `N#Cc1cc2[nH]c3ccccc3c2[n+](-c2ccc([N+](=O)[O-])cc2)c1N`, the outcome was “inactive”.
In the case of `Cn1cnc([N+](=O)[O-])c1Sc1nc2ccccc2[nH]1`, the outcome was “inactive”.
For `CCN(CC)CCNc1ccc(CO)c2oc3ccccc3c(=O)c12`, the outcome was “inactive”.
In the case of `CCN(CC)CCNc1ccc(CO)c2oc3cc(Cl)ccc3c(=O)c12`, the outcome was “inactive”.
For `CCn1c(=O)c2cc(C(=O)NCCN(C)C)sc2c2ccccc21`, the outcome was “inactive”.
In the case of `Cn1nc(C(F)(F)F)c(/C=N/OC(=O)c2ccccc2Cl)c1SCc1ccc(Cl)cc1`, the outcome was “inactive”.
With `CCCCc1ccc(N/C(N)=N/c2nc(C)cc(C)n2)cc1` the outcome was “inactive”.
With `Cc1cc(C)nc(/N=C(\N)Nc2ccc(OCCC(C)C)cc2)n1` the outcome was “inactive”.
In the case of `CC1CN(C(=O)/C=C/c2ccc([N+](=O)[O-])s2)CC(C)O1` (stereo not drawn), the outcome was “inactive”.
In the case of `O=C(/C=C/c1ccc([N+](=O)[O-])s1)N1CCCCC1`, the outcome was “inactive”.
In the case of `Cc1c(-c2cccc(Cl)c2)nc2ccccc2c1C(=O)OC/C(O)=C(\C#N)c1nc2ccccc2[nH]1`, the outcome was “inactive”.
For `COc1ccc(C=C(c2nc3ccccc3s2)c2nc3ccccc3s2)cc1O`, the outcome was “inactive”.
For `COCC(=O)OC/C(O)=C(\C#N)c1nc2ccccc2[nH]1`, the outcome was “inactive”.
For `COc1ccc(CCCNC(=O)C2Cc3c(-c4cccc(C(C)=O)c4)ccnc3O2)cc1` (stereo not drawn), the outcome was “inactive”.
For `COc1ccc(NC(=O)C2Cc3c(-c4cccc(C(C)=O)c4)ccnc3O2)cn1` (stereo not drawn), the outcome was “inactive”.
For `CS(=O)(=O)Nc1cccc(NC(=O)C2Cc3c(-c4ccccc4)ccnc3O2)c1` (stereo not drawn), the outcome was “inactive”.
With `COc1ccc(NC(=O)C2Cc3c(-c4ccc5c(c4)OCO5)ccnc3O2)cc1` (stereo not drawn) the outcome was “inactive”.
For `CC(=O)Nc1cccc(-c2ccnc3c2CC(C(=O)NCc2ccco2)O3)c1` (stereo not drawn), the outcome was “inactive”.
For `COc1ccc2nc(C)cc(Nc3ccc(N4CCOCC4)cc3)c2c1`, the outcome was “inactive”.
With `COc1ccc(Nc2cc(C)nc3ccc(OC)cc23)cc1` the outcome was “inactive”.
For `CN(C1=C(NC(=O)c2ccc(Cl)cc2)C(=O)c2ccccc2C1=O)c1ccccc1`, the outcome was “inactive”.
For `CC[C@@H]1CC=C[C@H]2[C@H]1C(=O)N(Cc1ccccc1)[C@H]2c1ccoc1`, the outcome was “inactive”.
For `NC(=O)/C=C\C(=O)Nc1cccc(C(F)(F)F)c1`, the outcome was “inactive”.
For `O=C(OCn1ncc(Cl)c(Cl)c1=O)c1ccc(C(F)(F)F)cc1`, the outcome was “inactive”.
For `C=CCOc1ccc(C2C(C#N)=C(N)N(Nc3ccccc3)C3=C2C(=O)CCC3)cc1OC` (stereo not drawn), the outcome was “inactive”.
In the case of `COc1cc(-c2cc3nc(NCCOc4ccccc4)ccn3n2)cc(OC)c1OC`, the outcome was “inactive”.
With `CCOC(=O)/C=C(\C)Sc1cc(=O)oc2ccccc12` the outcome was “inactive”.
With `O=C(N=Nc1c(O)[nH]c2ccc(Br)cc12)c1cc(-c2cccs2)nc2ccccc12` the outcome was “inactive”.
With `CCc1ccc(/C=N/NC(=O)c2cc(-c3ccncc3)nc3ccccc23)s1` the outcome was “inactive”.
With `C=C(C)Cc1c(C)c(C#N)c2nc3ccccc3n2c1NCCCN(C)C` the outcome was “inactive”.
In the case of `COc1ccc(CCCNC(=O)C2(C)Cc3c(-c4ccc5c(c4)OCO5)ccnc3O2)cc1` (stereo not drawn), the outcome was “inactive”.
For `COc1cc(C2c3cc4c(cc3OC(Nc3ccc(C(=O)O)cc3)C2C)OCO4)cc(OC)c1OC` (stereo not drawn), the outcome was “inactive”.
With `Clc1cccc(Cl)c1Cn1cnc2c(NCc3ccco3)ncnc21` the outcome was “inactive”.
In the case of `CCN(CC)Cc1cc(Nc2c3ccccc3nc3c4ccccc4n(C)c23)cc(CN(CC)CC)c1O`, the outcome was “inactive”.
For `Cc1ccc2cc(CN(CCCN(C)C)C(=O)NCc3ccccc3)c(=O)[nH]c2c1C`, the outcome was “inactive”.
In the case of `COc1ccc2[nH]c3c(N4CCC(O)(c5cccc(C(F)(F)F)c5)CC4)ncnc3c2c1`, the outcome was “inactive”.
For `COc1ccc(CN2C(=O)C(C)Nc3ncnc(N4CCc5ccccc5C4)c32)cc1` (stereo not drawn), the outcome was “inactive”.
With `Cc1nc2ccccc2c2oc(C(=O)NCCCN3CC(C)CC(C)C3)cc12` (stereo not drawn) the outcome was “inactive”.
For `O=C(NCC1CCCO1)c1cc(-c2ccccc2)on1` (stereo not drawn), the outcome was “inactive”.
With `O=C1C=C(Nc2ccc(Cl)cc2Cl)CC(c2ccco2)C1` (stereo not drawn) the outcome was “inactive”.
With `NC(=O)CC(NC(=O)Cc1ccc(Cl)cc1)c1ccc(NC2CC3CCC2C3)c([N+](=O)[O-])c1` (stereo not drawn) the outcome was “inactive”.
For `NC(=O)CC(NC(=O)Cc1ccc(Br)cc1)c1ccc(NCc2cc(F)ccc2F)c([N+](=O)[O-])c1` (stereo not drawn), the outcome was “inactive”.
With `NC(=O)CC(NC(=O)c1ccc(Br)cc1)c1ccc(N2CCCCCCC2)c([N+](=O)[O-])c1` (stereo not drawn) the outcome was “inactive”.
In the case of `NC(=O)CC(NC(=O)Cc1ccc(Cl)cc1)c1ccc(NC2CCCC2)c([N+](=O)[O-])c1` (stereo not drawn), the outcome was “inactive”.
With `NC(=O)CC(NC(=O)Cc1ccc(Cl)cc1)c1ccc(NC2CCN(Cc3ccccc3)CC2)c([N+](=O)[O-])c1` (stereo not drawn) the outcome was “inactive”.
In the case of `O=C(CC1Sc2ccccc2NC1=O)NNc1ccc(Cl)c(Cl)c1` (stereo not drawn), the outcome was “inactive”.
In the case of `CCCCOc1ccccc1C1CC(=O)NC2=C1C(=O)CCC2` (stereo not drawn), the outcome was “inactive”.
For `CC(C)Nc1ccc(C(CC(N)=O)NC(=O)Cc2ccc(Br)cc2)cc1[N+](=O)[O-]` (stereo not drawn), the outcome was “inactive”.
With `COc1ccc(C=CC(=O)c2ccc3cc(OC)c(OC)cc3c2)cc1OC` the outcome was “inactive”.
For `COc1ccc(NC(=O)c2cccc(Oc3ccccc3)c2)cn1`, the outcome was “inactive”.
In the case of `O=C(NC1CCCCC1)C(c1cccnc1)N(C(=O)CCl)c1cccc(Cl)c1` (stereo not drawn), the outcome was “inactive”.
In the case of `Cc1cccc(N2C(=O)CC(N3CCN(C(=O)c4ccccc4)CC3)C2=O)c1` (stereo not drawn), the outcome was “inactive”.
In the case of `Cn1c(C(=O)NC2CCCCCC2)cc2c(=O)n(C)c3ccccc3c21`, the outcome was “inactive”.
For `Cc1ccc(S(=O)(=O)N(C)C[C@@H]2Oc3ccc(NC(=O)CCC(F)(F)F)cc3CC(=O)N([C@@H](C)CO)C[C@@H]2C)cc1`, the outcome was “inactive”.
For `C[C@H](CO)N1C[C@H](C)[C@@H](CN(C)Cc2ccccc2)Oc2ccc(NC(=O)CCCCCC(=O)Nc3ccccc3N)cc2C1=O`, the outcome was “inactive”.

— PubChem BioAssay AID624404 (Broad Institute, 2012)
